PubChem BioAssay (NCI)
The panel holds about 83,000 compounds, 20% with a hit somewhere; the sample as a whole holds those more often.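 Cells were grown in 96-well plates and exposed to the test compound at a single concentration for 48 hours; results are reported as percent growth, with values below 10 considered active.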 A number with no mark means an inactive call. The source made the active and inactive calls.

Legend:
Experiment in all cases: NCI-60 one-dose screen, 48 h (100 = growth as untreated, 0 = no growth, -100 = all killed)
Conditions in all cases: 10 µM unless noted
[1] = test system: NCI-H23 lung
[2] = test system: NCI-H226 lung
[3] = test system: NCI-H322M lung
[4] = test system: HOP-62 NSCLC
[5] = test system: NCI-H460 lung
[6] = test system: HOP-92 NSCLC
[7] = test system: NCI-H522 lung
[8] = test system: A549/ATCC NSCLC
[9] = test system: 786-0 renal
[10] = test system: COLO 205 colon
[11] = test system: DU-145 prostate
[12] = test system: K-562 leukemia
[13] = test system: MALME-3M melanoma
[14] = test system: MDA-MB-231 breast
[15] = test system: RXF 393 renal
[16] = test system: SF-268 CNS
[17] = test system: SF-295 CNS
[18] = test system: SF-539 CNS
[19] = test system: UACC-257 melanoma
[20] = test system: M14 melanoma

Row | SMILES | growth [1] | growth [2] [%] | growth [3] | growth [4] | growth [5] | growth [6] | growth [7] | growth [8] [%] | growth [9] | growth [10] | growth [11] [%] | growth [12] | growth [13] | growth [14] [%] | growth [15] | growth [16] [%] | growth [17] | growth [18] | growth [19] | growth [20]
1 | COc1ccc(-c2c(C(N)=O)c(N)n(Cc3nc4ccccc4[nH]3)c(=O)c2C#N)c(OC)c1 | 93.1% | 94.5 | 97.3% | 94.9% | 105% | 101% | 95.2% | 102 | 103% | 117% | 112 | 101% | 93.2% | 92.1 | 117% | 102 | 104% | 97.9% | 112% | 102%
2 | N#Cc1nc(-c2ccc(Cl)cc2)oc1N1CCC(S(=O)(=O)N2CCOCC2)CC1 | 96.5% | 94.6 | 92.2% | 94.6% | 103% | 100% | 87.2% | 99.9 | 93.5% | 116% | 105 | 101% | 99.2% | 94.7 | 99.8% | 96.6 | 102% | 93.6% | 108% | 107%
3 | O=C(CSc1nc2ccccc2c(=O)n1-c1ccccc1)N/N=C/c1ccc(Oc2ccc(Cl)cc2)cc1 | 39.1% | 72.1 | 84.5% | 59.1% | 32.1% | 66.7% | 49.6% | 41.7 | 53.2% | 49.2% | 38.4 | 61.2% | 51.3% | 49.2 | 42% | 87.1 | 83.8% | 68.5% | 96.9% | 48.8%
4 | C#CCOc1ccc(/C=N/Nc2nc(-c3ccc(OC)cc3)cs2)cc1 | 68.9% | 63.7 | 95% | 97.6% | 77.3% | 68.6% | 70.1% | 77 | 89.2% | 96.1% | 78.7 | 47.7% | 83.9% | 91.3 | 99.1% | 87.2 | 66.8% | 97.3% | 76.1% | 93.1%
5 | CN1CCN(c2ccc(Nc3nc(NCCCNS(=O)(=O)c4ccccc4)c4sccc4n3)cc2)CC1 | 90.6% | 111 | 80.3% | 105% | 36.9% | 59.2% | 44.8% | 62 | 7.25% (active) | 49.2% | 56.4 | 16.7% | -42.8% (active) | 38.1 | -29.8% (active) | 64.2 | 38.4% | -71.4% (active) | -15.6% (active) | -9.06% (active)
6 | C#C[C@]1(O)CC[C@H]2[C@@H]3CC=C4c5sc(Nc6cc(Cl)ccc6OC)nc5CC[C@]4(C)[C@H]3CC[C@@]21C | 33.4% | 52.4 | 53.2% | 32.5% | 17% | -0.0409% (active) | 52.8% | 28.7 | -32.3% (active) | 21.8% | 19.1 | 4.32% (active) | 12.1% | 43.6 | -74.9% (active) | 24.6 | -62.4% (active) | -22.1% (active) | -16.3% (active) | -51.7% (active)
7 | O=C(N/N=C\c1ccc([N+](=O)[O-])cc1)c1ccc2nc(-c3ccc(Br)cc3)[nH]c2c1 | 8.79% (active) | 62.4 | 68.2% | 29.7% | -43.8% (active) | 55% | 5.47% (active) | 27.2 | 36.8% | -50.6% (active) | 28.2 | 2.69% (active) | 6.94% (active) | 62.4 | 11.5% | 44.7 | 25.1% | 28.2% | 18.2% | 3.52% (active)
8 | CCCc1[nH]c(-c2cc(N)ccc2Cl)c2c1C(=O)CCCC2 | 93.3% | 98.1 | 89.1% | 94.5% | 102% | 81.6% | 90.9% | 91.9 | 91% | 121% | 107 | 93.1% | 93.7% | 100 | 102% | 97.3 | 80.8% | 98.3% | 104% | 107%
9 | COc1ccc(C2c3[nH]c4ccc(Cl)cc4c3CCN2c2oc(CO)nc2C#N)cc1 (stereo not given) | 69.9% | 60 | 70.4% | 53.5% | 22.9% | 53.3% | 31.7% | 38.1 | 64.6% | 40.5% | 57.3 | 19.5% | 72.1% | 59.7 | 62.8% | 53.6 | 45.6% | 40.3% | 67.5% | 53.5%
10 | CC(=O)OCCCCN1C=C/C(=C\C(=O)n2ccc3ccccc32)c2ccccc21 | 96.2% | 88.5 | 98.7% | 108% | 102% | 97.6% | 99.1% | 113 | 107% | 108% | 109 | 90.6% | 106% | 86.6 | 115% | 103 | 103% | 100% | 112% | 101%
11 | O=C(CSc1nnc(-c2cccs2)n1-c1ccccc1)Nc1ccccc1 | 86% | 64.4 | 84% | 46.7% | 81.8% | 53.3% | 57.7% | 87.7 | 85.1% | 104% | 83.3 | 49.6% | 35.2% | 76.4 | 59.8% | 60 | 90.1% | 60.7% | 85.4% | 88.2%
12 | Cn1c2nc3ccccc3c-2cc2ccccc21 | 44.9% | 53 | 4.32% (active) | 51.3% | 13.4% | 57.2% | 41.6% | 28.4 | 38% | 26% | 30.9 | 21.1% | 36.6% | 36.1 | 43.3% | 57.3 | 39.6% | 39.1% | 49.2% | 48.3%
13 | Cn1cc(-c2nnc(N)nc2-c2c[nH]c3ccc(F)cc23)c2cc(Br)ccc21 | 26.4% | 27.4 | 41.8% | 30.9% | 13.8% | 56.5% | -0.551% (active) | 38.6 | 21.5% | 9.15% (active) | 37.8 | 6.36% (active) | 41.7% | 47.3 | -12.7% (active) | 39.7 | 9.61% (active) | 7.43% (active) | 50.9% | -6.09% (active)
14 | O=C(COc1ccc(/C=C2\C(=O)Nc3cc(Cl)ccc32)cc1)Nc1ccc(Cl)cc1 | 79.9% | 79.1 | 74.4% | 76.7% | 73.4% | 90.8% | 45.7% | 68.8 | 90.7% | 81.3% | 85.9 | 32.8% | 98.7% | 82.8 | 76.4% | 72.6 | 66% | 66.8% | 78.4% | 22.1%
15 | N/C(=N\C(N)=N\c1nc2ccccc2s1)c1ccc(Cl)cc1 | 75.1% | 77.8 | 88.3% | 1.11% (active) | 52.5% | 84.6% | 80.8% | 20.9 | 102% | 104% | 85.4 | 86.9% | 90.3% | 79.5 | 92.6% | 93 | 44.5% | 95.4% | 105% | 87.6%
16 | COc1ccc(C2C(C#N)=C(/N=C/c3ccc(Cl)cc3)Oc3c2sc2c(C)cccc32)cc1 (stereo not given) | 26.2% | 45.4 | 44.2% | 29.8% | 10.1% | 30.5% | -40.8% (active) | 34.2 | 39.2% | -22.3% (active) | 26.1 | 9.73% (active) | 50.2% | 33.9 | -5.77% (active) | 52.9 | 8.79% (active) | 1.34% (active) | 70.9% | 0.955% (active)
